# Values joined by “and” are separate entries in the source; they are usually repeats but may differ in a detail not shown here. Identical values can stand only once. This is part of a sample that, as a whole, favours compounds with a hit. Of some 83,000 tested, about 20% had one in any assay.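 Assay: single dose, 48 h. Readout: percent growth (0 = no net growth; negative = cell death). Active: <10.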 Active and inactive are the calls of the source.
# System: CCRF-CEM leukemia
# Experiment: NCI-60 one-dose screen, 48 h (100 = growth as untreated, 0 = no growth, -100 = all killed)
# Conditions: 10 µM unless noted
row,Structure (SMILES),growth
1,CC[C@@]1(O)C[C@H](OC2CC(N(C)C)C(O)C(C)O2)c2c(O)c3c(c(O)c2[C@H]1OC1CC(N(C)C)C(O)C(C)O1)C(=O)c1cccc(O)c1C3=O (stereo not given in full),-37.7% (active)
2,COC1CC(CC2CCC(C)C(C(C)C(=O)O)O2)OC2(OC(C)(C3CCC(C)(C4OC(C5OC(O)(CO)C(C)CC5C)CC4C)O3)CC2C)C1C (stereo not given),-27.1% (active)
3,CCC(=O)OC1CCn2c1nc1c2C(=O)C(C)=C(N2CC2)C1=O (stereo not given),70.4% (inactive)
4,CO[C@H](/C(C)=C/C=C/C(C)=C/c1coc(C)n1)[C@H](C)[C@H]1C[C@@H](O)[C@@]2(C)O[C@H]2/C=C/[C@@H](C)[C@@H]2C[C@@H](CC(=O)O2)C[C@H]2O[C@@H]2C(=O)O1,-3.89% (active)
5,CC1=C(CO)C2=C(C)C3(CC3)[C@@](C)(O)C(=O)C2=C1,28.6% (inactive)
6,COC1=C(C)C(=O)C2=C(C1=O)C(CO)N1C(C#N)C3CC4C(C1C2N1CCOC41)N3C (stereo not given),-37.8% (active)
7,CC[n+]1c(-c2ccccc2)c2cc(N)ccc2c2ccc(N)cc21,27.5% (inactive)
8,CN1CCN(c2ccc([N+](=O)[O-])c3no[n+]([O-])c23)CC1,-30.6% (active)
9,COc1cccc2c1cc([N+](=O)[O-])c1c(C(=O)O)cc3c(c12)OCO3,45.8% (inactive) and 77.6% (inactive)
10,CCOC(=O)C(NC(=O)C(Cc1ccc(N(CCCl)CCCl)cc1)NC(C)=O)C(C)C (stereo not given),71.7% (inactive)
11,C[C@]12CC[C@H](O)CC1=CC[C@@H]1[C@@H]2CC[C@]2(C)C(=O)CC[C@@H]12,76.3% (inactive)
12,Oc1cccc2cccnc12,48.8% (inactive) and 99.2% (inactive) and 96% (inactive)
13,COc1ccccc1/C=C(/C)[N+](=O)[O-],8.42% (active) and 99.5% (inactive)
14,CC1=C2C(=O)[C@H]3[C@@H](CC=C4C[C@@H](O)CC[C@@]43C)[C@@H]2CC[C@]12O[C@@H]1C[C@H](C)CN[C@H]1[C@H]2C,89.5% (inactive)
15,Cc1cc(N=Nc2ccccc2C)ccc1N,4.33% (active)
16,COc1ccc(OC)c(/C=C/[N+](=O)[O-])c1,8.78% (active)
17,CC[C@](O)(C(=O)O)c1cc2n(c(=O)c1CO)Cc1cc3ccccc3nc1-2,-24.5% (active)
18,Cc1c(N)nc([C@H](CC(N)=O)NC[C@H](N)C(N)=O)nc1C(=O)N[C@H](C(=O)N[C@H](C)[C@@H](O)[C@H](C)C(=O)N[C@H](C(=O)NCCc1nc(-c2nc(C(=O)NCCC[S+](C)C)cs2)cs1)[C@@H](C)O)C(OC1OC(CO)C(O)C(O)C1OC1OC(CO)C(O)C(OC(N)=O)C1O)c1cnc[nH]1 (stereo not given in full),51.6% [2.5 µM] (inactive)
19,CC[C@@]1(O)C(=O)OCc2c1cc1n(c2=O)Cc2cc3ccccc3nc2-1,-28.1% (active)
20,Oc1cc[c]([Hg][Cl])cc1,55.2% (inactive)
21,CCC1(O)CC(OC2CC(N(C)C)C(OC3CC4OC5CC(=O)C(C)OC5OC4C(C)O3)C(C)O2)c2c(cc3c(c2O)C(=O)c2c(O)ccc(O)c2C3=O)C1C(=O)OC (stereo not given),-31.2% (active)
22,O=C1c2ccccc2C(=O)C(Cl)C1Cl (stereo not given),-20.8% (active)
23,Cc1ccc(C(=O)OC(C(=O)O)C(OC(=O)c2ccc(C)cc2)C(=O)O)cc1 (stereo not given) (tested in a mixture with another compound),23% (inactive)
24,CCCCCCCCCCCC1CCCC(C)N1 (stereo not given),16.5% (inactive)
25,CC(=O)O[C@H]1C[C@@H]2OC3C=C(C)CCC3(C)[C@@]1(C)[C@@]21CO1 (stereo not given in full),2.26% (active)
26,CC[C@@]1(O)C[C@H](OC2CC(N(C)C)C(OC3CC(O)C(OC4CCC(=O)C(C)O4)C(C)O3)C(C)O2)c2c(cc3c(c2O)C(=O)c2c(O)ccc(O)c2C3=O)[C@H]1C(=O)OC (stereo not given in full),4.1% (active)
27,C[C@H]1CCC/C=C/[C@@H]2C[C@H](O)C[C@H]2[C@H](O)/C=C/C(=O)O1,7.53% (active)

# System: MOLT-4 leukemia
# Experiment: as above
# Conditions: 10 µM unless noted
row,Structure (SMILES),growth
1,CC[C@@]1(O)C[C@H](OC2CC(N(C)C)C(O)C(C)O2)c2c(O)c3c(c(O)c2[C@H]1OC1CC(N(C)C)C(O)C(C)O1)C(=O)c1cccc(O)c1C3=O (stereo not given in full),-10.5% (active)
2,COC1CC(CC2CCC(C)C(C(C)C(=O)O)O2)OC2(OC(C)(C3CCC(C)(C4OC(C5OC(O)(CO)C(C)CC5C)CC4C)O3)CC2C)C1C (stereo not given),-36.2% (active)
3,CCC(=O)OC1CCn2c1nc1c2C(=O)C(C)=C(N2CC2)C1=O (stereo not given),70.5% (inactive)
4,CO[C@H](/C(C)=C/C=C/C(C)=C/c1coc(C)n1)[C@H](C)[C@H]1C[C@@H](O)[C@@]2(C)O[C@H]2/C=C/[C@@H](C)[C@@H]2C[C@@H](CC(=O)O2)C[C@H]2O[C@@H]2C(=O)O1,9.7% (active)
5,CC1=C(CO)C2=C(C)C3(CC3)[C@@](C)(O)C(=O)C2=C1,16% (inactive)
6,COC1=C(C)C(=O)C2=C(C1=O)C(CO)N1C(C#N)C3CC4C(C1C2N1CCOC41)N3C (stereo not given),-2.61% (active)
7,CC[n+]1c(-c2ccccc2)c2cc(N)ccc2c2ccc(N)cc21,23.7% (inactive)
8,CN1CCN(c2ccc([N+](=O)[O-])c3no[n+]([O-])c23)CC1,-46% (active)
9,COc1cccc2c1cc([N+](=O)[O-])c1c(C(=O)O)cc3c(c12)OCO3,35.7% (inactive) and 95.9% (inactive)
10,CCOC(=O)C(NC(=O)C(Cc1ccc(N(CCCl)CCCl)cc1)NC(C)=O)C(C)C (stereo not given),56.6% (inactive)
11,C[C@]12CC[C@H](O)CC1=CC[C@@H]1[C@@H]2CC[C@]2(C)C(=O)CC[C@@H]12,89% (inactive)
12,NCCc1ccc(OCc2ccccc2)c(OCc2ccccc2)c1,78.1% (inactive)
13,Oc1cccc2cccnc12,60.2% (inactive) and 110% (inactive) and 97.8% (inactive)
14,COc1ccccc1/C=C(/C)[N+](=O)[O-],13.9% (inactive) and 102% (inactive)
15,CC1=C2C(=O)[C@H]3[C@@H](CC=C4C[C@@H](O)CC[C@@]43C)[C@@H]2CC[C@]12O[C@@H]1C[C@H](C)CN[C@H]1[C@H]2C,96.9% (inactive)
16,Cc1cc(N=Nc2ccccc2C)ccc1N,29.3% (inactive)
17,COc1ccc(OC)c(/C=C/[N+](=O)[O-])c1,-4.18% (active)
18,CC[C@](O)(C(=O)O)c1cc2n(c(=O)c1CO)Cc1cc3ccccc3nc1-2,-38.3% (active)
19,Cc1c(N)nc([C@H](CC(N)=O)NC[C@H](N)C(N)=O)nc1C(=O)N[C@H](C(=O)N[C@H](C)[C@@H](O)[C@H](C)C(=O)N[C@H](C(=O)NCCc1nc(-c2nc(C(=O)NCCC[S+](C)C)cs2)cs1)[C@@H](C)O)C(OC1OC(CO)C(O)C(O)C1OC1OC(CO)C(O)C(OC(N)=O)C1O)c1cnc[nH]1 (stereo not given in full),67.1% [2.5 µM] (inactive)
20,CC[C@@]1(O)C(=O)OCc2c1cc1n(c2=O)Cc2cc3ccccc3nc2-1,-17.4% (active)
21,Oc1cc[c]([Hg][Cl])cc1,65.2% (inactive)
22,CCC1(O)CC(OC2CC(N(C)C)C(OC3CC4OC5CC(=O)C(C)OC5OC4C(C)O3)C(C)O2)c2c(cc3c(c2O)C(=O)c2c(O)ccc(O)c2C3=O)C1C(=O)OC (stereo not given),-9.49% (active)
23,O=C1c2ccccc2C(=O)C(Cl)C1Cl (stereo not given),-8.44% (active)
24,Cc1ccc(C(=O)OC(C(=O)O)C(OC(=O)c2ccc(C)cc2)C(=O)O)cc1 (stereo not given) (tested in a mixture with another compound),35.9% (inactive)
25,CCCCCCCCCCCC1CCCC(C)N1 (stereo not given),14.1% (inactive)
26,CC(=O)O[C@H]1C[C@@H]2OC3C=C(C)CCC3(C)[C@@]1(C)[C@@]21CO1 (stereo not given in full),-15.6% (active) and -30.2% (active)
27,CC[C@@]1(O)C[C@H](OC2CC(N(C)C)C(OC3CC(O)C(OC4CCC(=O)C(C)O4)C(C)O3)C(C)O2)c2c(cc3c(c2O)C(=O)c2c(O)ccc(O)c2C3=O)[C@H]1C(=O)OC (stereo not given in full),7.32% (active)
28,C[C@H]1CCC/C=C/[C@@H]2C[C@H](O)C[C@H]2[C@H](O)/C=C/C(=O)O1,-7.93% (active)

# Source: PubChem BioAssay (NCI)
